Measured values reported in PubChem BioAssay (NCATS).
Where “and” joins values, the source holds several entries; their conditions need not be identical. Equal values may be shown once. A number with no mark means an inactive call. Inconclusive results are not listed. Entries that show only a call come without a potency. Calls of active or inactive are those of the source. Calls come from the whole dose curve; as a rule, active = well fitted curve in the direction sought with a large enough effect; inconclusive = small, poorly fitted or top-dose-only effect, or another doubt; inactive = no such curve, though single readings can be large; an effect the other way counts as inactive or inconclusive.

Experiments:
[1] = target: Cytochrome P450 2C9 (Homo sapiens) (UniProt P11712); experiment: qHTS Assay for Inhibitors and Substrates of Cytochrome P450 2C9 (AID 883); note: nearly all actives have a fitted effect of over 60% in size; note: potency is the fitted concentration of half-maximal effect
Summary of the method: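 Signal: luciferase luminescence reporting luciferin produced by CYP2C9. Conditions: 10nM enzyme, Luciferin-H 100uM at KM, 25mM KPO4, 37C, 60 min NADPH-driven reaction. Reference: 57uM sulphaphenazole as 100% inhibition.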

[2] = target: Cytochrome P450 3A4 (Homo sapiens) (UniProt P08684); experiment: qHTS Assay for Inhibitors and Substrates of Cytochrome P450 3A4 (AID 884); note: nearly all actives have a fitted effect of over 50% in size; note: potency is the fitted concentration of half-maximal effect; for activity change, negative = inhibition: series mostly up to about 57 µM
Summary of the method: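 Luminescent readout of luciferin produced by CYP3A4 (20 nM) dealkylation of Luciferin-PPXE, 25 uM (its KM). NADPH-driven reaction ran 60 min at RT after 10 min compound preincubation; data scaled to 57 uM ketoconazole as 100% inhibition.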

[3] = target: Cytochrome P450 3A4 (Homo sapiens) (UniProt P08684); experiment: qHTS Assay for Activators of Cytochrome P450 3A4 (AID 885); note: nearly all actives have a fitted effect of over 65% in size
Summary of the method: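 Human CYP3A4 dealkylates Luciferin-PPXE to luciferin, which luciferase detection converts to light. Substrate was at its KM (25uM), buffer 200mM KPO4, reaction 60 min at RT.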

[4] = target: Cytochrome P450 2C19 (Homo sapiens) (UniProt P33261); experiment: qHTS Assay for Inhibitors and Substrates of Cytochrome P450 2C19 (AID 899); note: nearly all actives have a fitted effect of over 60% in size; note: potency is the fitted concentration of half-maximal effect
Summary of the method: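 Signal comes from luciferase acting on luciferin released by CYP2C19-mediated hydroxylation of Luciferin-H EGE, 10uM (KM). Assay mix: 5nM enzyme, 50mM KPO4; 60 min at 37C with NADPH regeneration. Data normalized against 57uM ketoconazole.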

[5] = target: Cytochrome P450 2D6 (Homo sapiens) (UniProt P10635); experiment: qHTS Assay for Inhibitors and Substrates of Cytochrome P450 2D6 (AID 891);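 note: luciferin methyl ether substrate demethylated by CYP2D6 with NADPH regeneration; nearly all actives have a fitted effect of over 60% in size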
Summary of the method: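 Luminescent read-out of luciferin formed by 5 nM human CYP2D6 demethylating 30 uM Luciferin-ME EGE (Km level) over 60 min at room temperature after NADPH regeneration addition. Data normalized to full inhibition by 1.43 uM quinidine.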

Chain of Cytochrome P450 2D6 (Homo sapiens) (P10635 whole entry, looked up): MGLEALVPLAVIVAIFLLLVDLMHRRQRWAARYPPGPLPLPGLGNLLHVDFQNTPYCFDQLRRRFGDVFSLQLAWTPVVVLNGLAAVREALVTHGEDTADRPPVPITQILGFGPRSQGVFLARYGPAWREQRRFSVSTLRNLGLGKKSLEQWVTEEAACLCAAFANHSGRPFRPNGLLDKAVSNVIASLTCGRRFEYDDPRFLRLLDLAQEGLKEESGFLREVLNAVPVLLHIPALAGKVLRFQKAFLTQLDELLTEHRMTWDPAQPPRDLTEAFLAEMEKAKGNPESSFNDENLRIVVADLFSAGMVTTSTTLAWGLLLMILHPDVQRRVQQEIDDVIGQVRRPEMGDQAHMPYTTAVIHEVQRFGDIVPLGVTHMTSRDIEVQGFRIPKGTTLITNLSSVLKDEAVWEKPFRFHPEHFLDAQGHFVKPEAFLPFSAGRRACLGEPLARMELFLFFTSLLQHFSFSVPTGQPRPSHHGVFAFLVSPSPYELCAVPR
Chain of Cytochrome P450 2C19 (Homo sapiens) (P33261 whole entry, looked up): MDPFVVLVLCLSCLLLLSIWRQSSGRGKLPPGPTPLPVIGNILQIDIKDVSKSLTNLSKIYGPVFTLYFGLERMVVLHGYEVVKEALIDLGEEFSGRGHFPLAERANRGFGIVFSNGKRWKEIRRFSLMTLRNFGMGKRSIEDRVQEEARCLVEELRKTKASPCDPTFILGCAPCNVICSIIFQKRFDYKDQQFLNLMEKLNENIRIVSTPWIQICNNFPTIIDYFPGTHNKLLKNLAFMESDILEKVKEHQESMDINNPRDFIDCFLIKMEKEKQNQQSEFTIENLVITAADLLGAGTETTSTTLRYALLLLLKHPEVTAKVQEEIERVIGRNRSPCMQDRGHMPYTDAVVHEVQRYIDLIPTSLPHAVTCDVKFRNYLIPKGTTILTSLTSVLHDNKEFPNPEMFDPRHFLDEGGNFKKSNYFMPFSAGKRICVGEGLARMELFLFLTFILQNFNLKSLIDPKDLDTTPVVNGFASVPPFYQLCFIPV
Chain of Cytochrome P450 3A4 (Homo sapiens) (P08684 whole entry, looked up): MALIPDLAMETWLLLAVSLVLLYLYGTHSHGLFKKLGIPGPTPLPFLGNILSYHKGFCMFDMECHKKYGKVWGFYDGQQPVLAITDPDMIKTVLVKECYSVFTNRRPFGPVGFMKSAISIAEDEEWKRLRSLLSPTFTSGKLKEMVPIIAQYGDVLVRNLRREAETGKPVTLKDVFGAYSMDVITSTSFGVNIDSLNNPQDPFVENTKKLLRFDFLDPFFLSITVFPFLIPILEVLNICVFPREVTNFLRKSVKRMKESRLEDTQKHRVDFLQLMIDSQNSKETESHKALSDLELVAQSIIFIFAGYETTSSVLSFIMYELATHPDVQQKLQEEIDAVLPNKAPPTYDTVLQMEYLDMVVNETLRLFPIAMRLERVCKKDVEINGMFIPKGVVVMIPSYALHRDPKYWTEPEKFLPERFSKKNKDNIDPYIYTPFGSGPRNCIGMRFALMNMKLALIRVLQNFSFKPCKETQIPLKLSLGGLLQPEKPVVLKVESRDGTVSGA
Chain of Cytochrome P450 2C9 (Homo sapiens) (P11712 whole entry, looked up): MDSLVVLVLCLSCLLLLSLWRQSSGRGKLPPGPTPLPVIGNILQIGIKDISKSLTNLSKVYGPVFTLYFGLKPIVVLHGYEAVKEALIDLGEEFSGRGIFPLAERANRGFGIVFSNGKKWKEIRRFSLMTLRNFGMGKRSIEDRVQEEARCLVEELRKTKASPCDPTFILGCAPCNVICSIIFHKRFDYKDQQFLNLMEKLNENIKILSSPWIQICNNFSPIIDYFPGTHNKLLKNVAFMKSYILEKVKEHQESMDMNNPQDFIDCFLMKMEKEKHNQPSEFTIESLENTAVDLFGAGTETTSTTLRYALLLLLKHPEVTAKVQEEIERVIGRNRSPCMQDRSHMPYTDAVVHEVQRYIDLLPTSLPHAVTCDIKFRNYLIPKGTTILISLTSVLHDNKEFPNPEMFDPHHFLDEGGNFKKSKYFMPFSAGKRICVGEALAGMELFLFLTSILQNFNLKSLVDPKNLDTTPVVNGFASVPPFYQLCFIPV

SMILES	Potency [1]	Potency [2]	activity change, positive = activation [3]	Potency [4]	Potency [5]	activity change, negative = inhibition [2]
C/C(CCC(=O)OC[C@@H]1O[C@H](C#Cc2ccccc2)C=C[C@@H]1Oc1ccc(C)cc1)=N/O[C@@H](C)c1cn([C@H](CO)Cc2ccccc2)nn1	3.16 µM (active)	3.98 µM (active) and 3.16 µM (active)	-114% [at 11.4 µM] and -117% [at 11.4 µM]	3.98 µM (active)	–	–
CC#CC(C)C(OCOC)C(CC(C)Cc1cc(Br)cc(OCc2ccccc2)c1OC)OC (configuration not stated)	inactive	3.16 µM (active)	-76.2% [at 11.4 µM]	inactive	inactive	–
COc1ccc(OC2C(O)COC2/C=C/C#Cc2ccc(F)cc2F)cc1 (configuration not stated)	2.51 µM (active)	3.98 µM (active) and 3.16 µM (active)	-91.9% [at 11.4 µM] and -66.3% [at 11.4 µM]	inactive	inactive	–
COc1ccc(OCC2Cc3c(-c4ccccc4)nc4c(c3CO2)CN(CCOc2ccccc2)CC4)cc1 (configuration not stated)	inactive	3.98 µM (active)	-83.6% [at 11.4 µM]	inactive	inactive	–
C=CCOC(=O)C(C(C)=O)C(NC(=O)OC)c1cccs1 (configuration not stated)	inactive	3.16 µM (active)	-101% [at 11.4 µM]	0.398 µM (active)	inactive	–
C#CCC(C(=O)OC)(C(=O)OC)C(C[N+](=O)[O-])c1ccccc1 (configuration not stated)	inactive	3.16 µM (active)	-77% [at 11.4 µM]	inactive	inactive	–
C/C=C/OC(=O)NC(c1ccccc1)[C@@]1(C(=O)OC)CCCC1=O (some centres not stated)	inactive	1 µM (active)	-81.6% [at 11.4 µM]	1.26 µM (active)	inactive	–
COC(=O)[C@@H]1CC[C@H](C)[C@@H](c2ccc(C)cc2)N1C(=O)c1ccc(/C=N\O[C@@H](C)c2cn([C@H](CO)Cc3ccccc3)nn2)cc1	3.16 µM (active) and 2.51 µM (active)	1.26 µM (active) and 3.16 µM (active)	-62.7% [at 11.4 µM] and -101% [at 11.4 µM]	3.98 µM (active)	–	–
CC1CCC(C(=O)O)NC1c1ccc(-c2ccco2)cc1 (configuration not stated)	inactive	–	–	–	inactive	-4.5% [at 11.4 µM]
CC1C=CCCOC1c1ccccc1 (configuration not stated)	inactive	–	–	–	inactive	-13.6% [at 11.4 µM]
COC(=O)NC(c1ccccc1)[C@]1(C(C)=O)CCCC1=O (some centres not stated)	inactive	–	–	inactive	inactive	-20.1% [at 11.4 µM]
COC(=O)NC(c1ccccc1)C(C#N)C(=O)OC (configuration not stated)	inactive	–	–	–	inactive	-16.5% [at 11.4 µM]
CCOC(=O)CCCCC1=CC2=CC(=O)C(C)(O)C(=O)C2=CO1 (configuration not stated)	inactive	–	–	inactive	inactive	-20.4% [at 11.4 µM]
COC(=O)NC(c1ccco1)[C@@]1(C(=O)OC)CCCC1=O (some centres not stated)	inactive	–	–	inactive	inactive	-10.6% [at 11.4 µM]
CC1CCC(C(=O)O)NC1c1ccc(C#CCN(C)C)cc1 (configuration not stated)	inactive	–	–	inactive	inactive	-30.5% [at 11.4 µM]
COC(=O)NC(CC(C)=O)c1ccc(F)cc1 (configuration not stated)	inactive	–	–	inactive	inactive	-12% [at 11.4 µM]
CCOC(=O)OCC1OC(c2ccccc2)C=CC1Oc1ccc2oc(=O)cc(C)c2c1 (configuration not stated)	inactive	–	–	–	inactive	-10.6% [at 11.4 µM]
O=C1C2Cc3c([nH]c4ccccc34)C(c3ccccc3)N2C(=O)C2Cc3c([nH]c4ccccc34)C(c3ccccc3)N12 (configuration not stated)	inactive	–	–	–	inactive	-20.8% [at 11.4 µM]
CC(=O)c1ccc(C2C=CC(Oc3ccc(-c4ccccc4)cc3)C(CO)O2)cc1 (configuration not stated)	3.98 µM (active)	–	–	–	inactive	0.0168% [at 11.4 µM]
CCOC(=O)[C@]1(C(NC(=O)OC)c2cccc(C)c2)CCCC1=O (some centres not stated)	inactive	–	–	inactive	inactive	-23.1% [at 11.4 µM]
OCC1OC(C#Cc2ccccc2)C=CC1OCc1ccccc1 (configuration not stated)	inactive	–	–	–	inactive	-24.2% [at 11.4 µM]
CC(C)CC1OCCC=CC1C (configuration not stated)	inactive	–	–	inactive	inactive	-2.57% [at 11.4 µM]
